# According to PubChem BioAssay (Tox21):
# Values joined by “and” are separate entries in the source; they are usually repeats but may differ in a detail not shown here. Identical values can stand only once. Inconclusive results are not listed. A call without a number means that no potency is given here. Unmarked numbers belong to inactive results. Active and inactive are the calls of the source. The call rests on the fitted dose curve; in most records, active means well fitted cell-killing curve with a large enough effect in the repeat runs; inconclusive means weak or mixed curves, or effect the other way; inactive means flat fitted curve, though single readings scatter.
# How the values were obtained:
# [1] = cAMP Responsive Elements (CRE) small molecule antagonists, cell-based qHTS assay: qHTS cell viability counter screen (AID 2060913); further: nearly all actives have a fitted effect of over 40% in size
# Outline: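 CRE-bla HEK293T cells (2,000/well, 18 h) given compound plus NKH477 0.25 uM final for 3 h at 37C; viability counter-screen by CellTiter-Glo luminescence in same wells after 30 min.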
# [2] = cAMP Responsive Elements (CRE) small molecule agonists, cell-based qHTS assay: qHTS cell viability counter screen (AID 2060914); further: nearly all actives have a fitted effect of over 50% in size
# Outline: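 In the same wells as the reporter read, viability of CRE-bla HEK 293T cells was quantified by CellTiter-Glo luminescence after a 3 h compound exposure.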
# Potency means the concentration at half of the fitted maximal effect.
SMILES,Potency [1],Potency [2],"viability change, negative = cytotoxic [1]","activity change, negative = cytotoxicity [2]"
CCOCCOCC,inactive,inactive,–,–
Clc1sc(Cl)c(Cl)c1Cl,inactive,inactive,–,–
CC(O)COCC(C)O (configuration not stated),inactive,inactive,–,–
CC(C)(C)C(=O)C(=O)O,inactive,inactive,–,–
C=C(C)C(=O)OCCCCCCCCCC,inactive,inactive,–,–
Clc1ccccn1,inactive,inactive,–,–
Cc1ccc([N+](=O)[O-])cc1Cl,inactive,inactive,–,–
CCN(CCO)c1cccc(C)c1,inactive,inactive,–,–
CC[C@@H](N)CO,inactive,inactive,–,–
CCC(=O)/C=C/C1C(C)=CCCC1(C)C (configuration not stated),inactive,inactive,–,–
C=CCOC(=O)CCCCCCCC,inactive,inactive,–,–
CN(C)c1ccc(C(=C2C=CC(=[N+](C)C)C=C2)c2ccc(N(C)C)cc2)cc1,30.5 µM (active) and 61.1 µM (active) and 29.8 µM (active),48.3 µM (active) and 61.1 µM (active) and 29.8 µM (active),–,–
CC(C)(N)CO,inactive,inactive,–,–
C#C[C@]1(O)CC[C@H]2[C@@H]3CCC4=Cc5oncc5C[C@]4(C)[C@H]3CC[C@@]21C,inactive,inactive,–,–
CCCCCCCC/C=C\CCCCCCCC(N)=O,inactive,inactive,–,–
C=CCCCCCCCCC(=O)O,inactive,inactive,–,–
CCCSSCCC,inactive,inactive,–,–
CC(=O)C1CCCCC1=O (configuration not stated),inactive,inactive,–,–
O=[N+]([O-])c1cccc(S(=O)(=O)NCCNS(=O)(=O)c2cccc([N+](=O)[O-])c2)c1,inactive,inactive,–,–
CCOC(=O)/C=C/C(=O)OCC,inactive,inactive,–,–
CCCCC(CC)(CO)CO,inactive,inactive,–,–
CNC(=S)NN,inactive,inactive,–,–
CO[C@@]1(NC(=O)C(C(=O)O)c2ccc(O)cc2)C(=O)N2C(C(=O)O)=C(CSc3nnnn3C)CO[C@@H]21 (some centres not stated),inactive,inactive,–,–
CCCCCCCCCCCCCO,inactive,inactive,–,–
CCCCN1CCCC1C(=O)Nc1c(C)cc(C)cc1C (configuration not stated),inactive,inactive,–,–
CC(=O)c1cccnc1,inactive,inactive,–,–

SMILES,Potency [1],Potency [2],"viability change, negative = cytotoxic [1]","activity change, negative = cytotoxicity [2]"
O=S(=O)(O)c1ccc(O)c2ncccc12,inactive,inactive,–,–
Cc1c(C(=O)NCCO)[n+](=O)c2ccccc2n1[O-],inactive,inactive,–,–
Cc1ccc2ncccc2c1,inactive,54.5 µM (active),–,–
CN1C[C@@H]2C[C@H]1CN2c1cc2c(cc1F)c(=O)c(C(=O)O)cn2C1CC1,–,–,-0.602% [at 18.9 µM],19.9% [at 18.9 µM]
Cc1ccc(-c2cc(C(F)(F)F)nn2-c2ccc(S(N)(=O)=O)cc2)cc1,inactive,inactive,–,–
Cc1cccc(Nc2ccncc2S(=O)(=O)NC(=O)NC(C)C)c1,inactive,inactive,–,–
C=Cc1c(C)c2cc3[nH]c(cc4nc(cc5nc(cc1[nH]2)C(C)=C5CCC(=O)O)C(CCC(=O)O)=C4C)c(C)c3C=C,inactive,inactive,–,–
CCCCCCCCCCC=CC1CC(=O)OC1=O (configuration not stated),inactive,inactive,–,–
COc1ccc2cc([C@H](C)C(=O)O)ccc2c1,inactive,inactive,–,–
CCCCCOc1ccccc1/C(=C\SC)n1ccnc1,inactive,inactive,–,–
CCCCCC[C@@H](O)C/C=C\CCCCCCCC(=O)OCC(O)CO (some centres not stated),inactive,inactive,–,–
CCCCC1CCCCC(=O)O1 (configuration not stated),inactive,inactive,–,–
OCc1cccnc1,inactive,inactive,–,–
O=C(CS(=O)Cc1ccco1)NC/C=C\COc1cc(CN2CCCCC2)ccn1 (configuration not stated),inactive,inactive,–,–
O=C(O)Cc1c[nH]c2ccccc12,inactive,inactive,–,–
COC(=O)N[C@H](C(=O)N[C@@H](Cc1ccccc1)[C@@H](O)CN(Cc1ccc(-c2ccccn2)cc1)NC(=O)[C@@H](NC(=O)OC)C(C)(C)C)C(C)(C)C,inactive,inactive,–,–
CC(C)(C)NCC(O)c1cc(O)cc(O)c1 (configuration not stated),inactive,inactive,–,–
Cc1ncc(CSSCc2cnc(C)c(O)c2CO)c(CO)c1O,inactive,inactive,–,–
CC(C)NNC(=O)c1ccncc1,inactive,inactive,–,–
Nc1nc2c(ncn2COC(CO)CO)c(=O)[nH]1,inactive,inactive,–,–
CC(COc1ccccc1)NC(C)C(O)c1ccc(O)cc1 (configuration not stated),inactive,inactive,–,–
CC(=O)OCC[N+](C)(C)C,inactive,inactive,–,–
O=C(C(=O)c1ccccc1)c1ccccc1,inactive,inactive,–,–
CCCCCCCCCCCCCBr,inactive,inactive,–,–
O=C(CCCCCCCCc1cccnc1)N1CCC(C=C(c2ccccc2)c2ccccc2)CC1,inactive,inactive,–,–
